# Results as given in PubChem BioAssay (NCI).
# About 83,000 compounds went through this panel and 20% of them were active in at least one assay; those are over-represented in the sample as a whole.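 Activity criterion: percent growth below 10, measured after cells in 96-well plates were exposed to a single compound concentration for 48 hours.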 Values without a mark were called inactive. Activity calls are given as the source filed them.
# Assays:
# Experiment in all cases: NCI-60 one-dose screen, 48 h (100 = growth as untreated, 0 = no growth, -100 = all killed)
# Details in all cases: 10 µM unless noted
# NCI-H23 lung = test system: NCI-H23 lung
# NCI-H226 lung = test system: NCI-H226 lung
# NCI-H322M lung = test system: NCI-H322M lung
# HOP-62 NSCLC = test system: HOP-62 NSCLC
# NCI-H460 lung = test system: NCI-H460 lung
# HOP-92 NSCLC = test system: HOP-92 NSCLC
# NCI-H522 lung = test system: NCI-H522 lung
# A549/ATCC NSCLC = test system: A549/ATCC NSCLC
# 786-0 renal = test system: 786-0 renal
# COLO 205 colon = test system: COLO 205 colon
# K-562 leukemia = test system: K-562 leukemia
# MALME-3M melanoma = test system: MALME-3M melanoma
# MDA-MB-231 breast = test system: MDA-MB-231 breast
# RXF 393 renal = test system: RXF 393 renal
# SF-295 CNS = test system: SF-295 CNS
# SF-539 CNS = test system: SF-539 CNS
# UACC-257 melanoma = test system: UACC-257 melanoma
# DU-145 prostate = test system: DU-145 prostate
# SF-268 CNS = test system: SF-268 CNS
# M14 melanoma = test system: M14 melanoma
Compound,growth (NCI-H23 lung),growth (NCI-H226 lung),growth (NCI-H322M lung),growth (HOP-62 NSCLC),growth (NCI-H460 lung),growth (HOP-92 NSCLC),growth (NCI-H522 lung),growth (A549/ATCC NSCLC),growth (786-0 renal),growth (COLO 205 colon),growth (K-562 leukemia),growth (MALME-3M melanoma),growth (MDA-MB-231 breast),growth (RXF 393 renal),growth (SF-295 CNS),growth (SF-539 CNS),growth (UACC-257 melanoma),growth (DU-145 prostate),growth (SF-268 CNS),growth (M14 melanoma)
Cc1cc(C)on1,109%,103%,111%,111%,116%,89.3%,107%,97.9%,101%,112%,102%,112%,104%,101%,115%,103%,91.6%,,,
C=C(C=O)C1CCC2(C(=O)O)CCC3(C)C(CCC4C5(C)CCC(O)C(C)(C)C5CCC43C)C12 (stereo unspecified),-52.1% (active),5.95% (active),31.3%,14.8%,-12.8% (active),67.1%,24.2%,34.1%,-37.3% (active),,13.6%,1.55% (active),32.6%,-63.7% (active),-6.97% (active),-43.4% (active),-46.4% (active),-38.4% (active),24.3%,
CCCCCCCC/C=C/CCCCCCCC1=NCC[N+]1(CCO)CCO,67.9%,71.1%,83.8%,74.8%,42.7%,46.4%,29%,81.9%,72.3%,,32.7%,96.2%,56.6%,50.1%,79.6%,90.3%,104%,78.9%,75.2%,71.4%
Cc1ccc(Nc2ccc(Nc3ccc(C)cc3S(=O)(=O)O)c3c2C(=O)c2ccccc2C3=O)c(S(=O)(=O)O)c1,97.2%,96.9%,90%,107%,102%,99%,93.3%,112%,111%,,100%,101%,95.6%,107%,101%,102%,112%,102%,103%,88%
Cc1[nH]c(-c2nc3ccccc3[nH]2)c(C)c1C(=O)NNc1ccc(Cl)cc1,91%,84.1%,89.6%,98.7%,103%,90.6%,80.9%,93.1%,94.7%,,94.1%,94.5%,79.2%,103%,109%,95.7%,91%,105%,95.3%,102%
COc1cc2c(=O)n(CCCn3ccnc3)c3c4cc5c(cc4ccc3c2cc1OC)OCO5,5.18% (active),-42.5% (active),17.5%,10.5%,-9.42% (active),-5.78% (active),5.91% (active),22%,-57.3% (active),,24%,39.9%,7.7% (active),-27% (active),-18.4% (active),-20.2% (active),3.98% (active),15.2%,29%,-4.48% (active)
CCN1CCN(c2ccc(Nc3cc(-c4cccnc4Nc4c(Cl)c(OC)cc(OC)c4Cl)ncn3)cc2)CC1,63.8%,47%,68.7%,40.6%,23.7%,54.5%,75.9%,39.9%,89.2%,,44.5%,76.2%,85.8%,34.3%,79.5%,47.1%,91.6%,62.9%,65.1%,72.9%
CC(=[N-])N1CCC[C@@H](Nc2c3ccccc3nc3ccccc23)C1.[Cl][Pt].[NH-]CCC[NH-],-2.65% (active),-4.62% (active),44.9%,51.9%,0.597% (active),28.7%,-18.5% (active),7.75% (active),53.5%,,19.2%,20.7%,46.9%,-24.3% (active),56.8%,36.9%,66.9%,5.94% (active),62.3%,65.3%
CC1(C)C(=O)/C(=C\c2cccnc2)C[C@]2(C)[C@H]3CC=C4[C@@H]5C[C@@](C)(C(=O)O)CC[C@]5(C)CC[C@@]4(C)[C@]3(C)CC[C@@H]12,102%,92.9%,93.1%,96.6%,101%,88.9%,87.1%,78.8%,101%,,80.7%,126%,101%,92.2%,93.9%,101%,87.7%,104%,98.9%,100%
O=C(NC(=S)Nc1ccc(-c2nc3ccccc3[nH]2)cc1)c1ccc2ccccc2c1,58.1%,51.1%,21.5%,8.8% (active),5.41% (active),-1.16% (active),63.2%,26.3%,-67.5% (active),,59.9%,-12% (active),-18.6% (active),-66.3% (active),19.7%,-30.8% (active),49.2%,18.8%,51%,38%
C[C@H]1[C@H]2C3=CC[C@@H]4[C@@]5(C)C/C(=C/c6ccncc6)C(=O)C(C)(C)[C@@H]5CC[C@@]4(C)[C@]3(C)CC[C@@]2(C(=O)N2CCN(C)CC2)CC[C@@H]1C,93.2%,85.5%,78.2%,74.7%,68.3%,42.8%,70%,63.9%,81.4%,,40.2%,102%,81.4%,83.8%,87.7%,83.2%,83.6%,89.3%,82.4%,65.7%
CN1CCN(C(=O)[C@]23CCC(C)(C)C[C@@H]2C2=CC[C@@H]4[C@@]5(C)Cc6c([nH]c7ccccc67)C(C)(C)[C@@H]5CC[C@@]4(C)[C@]2(C)CC3)CC1,93.3%,86.9%,88.6%,80%,75.8%,70.7%,78.2%,69.4%,74.4%,,66.1%,90.2%,79%,80.1%,92.2%,76.7%,86.1%,84.6%,84.6%,78%
CCn1c(Sc2nnc(Nc3ccccc3)s2)nc2c1c(=O)n(C)c(=O)n2C,88.2%,102%,91.4%,93.5%,106%,61.5%,114%,99.9%,93.2%,,114%,94.9%,97.8%,91.4%,91.9%,96.2%,97.4%,113%,103%,104%
CC(C)(O)c1cccc(F)c1,104%,105%,100%,138%,112%,86.1%,99.6%,104%,104%,,105%,101%,89.5%,107%,106%,88%,108%,107%,106%,95.6%
CCCCCCCCn1cc(C2=C(c3coc4ccc(OC)cc34)C(=O)NC2=O)c2ccccc21,54.4%,-38.6% (active),99%,116%,101%,94.2%,96.7%,101%,104%,,121%,89.5%,102%,105%,97.2%,95.7%,94.7%,106%,97.2%,96.1%
CCN(CC)c1ccc(Nc2ccc(CC(=O)c3ccccc3)cc2)cc1,81.1%,97.4%,90.7%,94.6%,96.3%,77.5%,47%,91.4%,88.3%,,82.3%,106%,75.7%,89.2%,97.8%,89.4%,93.7%,98.1%,87%,87.6%
